Data taken from ChEMBL document CHEMBL3433997, “St. Jude Leishmania screening dataset” (2016).

How the values were obtained:
Format in all cases: functional
[1] = target: Solute carrier family 2, facilitated glucose transporter member 1 (Homo sapiens) (UniProt P11166); test: ST_JUDE_LEISH: Cytotoxicity at 2uM final concentration against transgenic Leishmania Mexicana promastigotes LmGLUT1 that are glucose transport deficient and complemented with the human glucose transporter GLUT1. Activity is measured by DNA content using SYBR green in vitro
[2] = target: Hexose transporter 1 (Plasmodium falciparum) (UniProt O97467); test: ST_JUDE_LEISH: Cytotoxicity at 2uM final concentration against transgenic Leishmania Mexicana promastigotes LmPfHT that are glucose transport deficient and complemented with the Plasmodium falciparum hexose transporter. Activity is measured by DNA content using SYBR green in vitro
[3] = target: Glucose transporter (Leishmania mexicana) (UniProt O61059); test: ST_JUDE_LEISH: Cytotoxicity at 2uM final concentration against transgenic Leishmania Mexicana promastigotes LmGT2 that are glucose transport deficient and complemented with the L. Mexicana glucose transporter 2. Activity is measured by DNA content using SYBR green in vitro

Chain of Solute carrier family 2, facilitated glucose transporter member 1 (Homo sapiens) (P11166 whole entry): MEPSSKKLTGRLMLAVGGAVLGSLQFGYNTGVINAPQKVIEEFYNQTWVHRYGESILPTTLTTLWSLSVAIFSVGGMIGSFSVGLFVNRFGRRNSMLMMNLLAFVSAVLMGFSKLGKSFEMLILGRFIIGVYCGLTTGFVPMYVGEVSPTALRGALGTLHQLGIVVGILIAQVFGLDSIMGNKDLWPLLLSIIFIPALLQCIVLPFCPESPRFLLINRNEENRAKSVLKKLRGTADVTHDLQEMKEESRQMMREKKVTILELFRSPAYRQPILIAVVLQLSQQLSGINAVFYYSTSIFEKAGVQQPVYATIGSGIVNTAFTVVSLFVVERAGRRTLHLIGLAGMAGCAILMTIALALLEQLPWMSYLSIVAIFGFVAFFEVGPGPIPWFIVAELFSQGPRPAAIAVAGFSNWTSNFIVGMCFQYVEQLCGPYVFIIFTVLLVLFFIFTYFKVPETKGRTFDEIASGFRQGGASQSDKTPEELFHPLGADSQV

| SMILES | inhibition [1] [%] | inhibition [2] [%] | inhibition [3] [%] |
| --- | --- | --- | --- |
| CN(CC(=O)Nc1ccc(F)c(F)c1F)c1ncnc2sc(-c3ccccc3)cc12 | 3.92 | 4.09 | 2.74 |
| CS(=O)(=O)CCNc1cc(N2CCc3ncnc(Nc4ccc(OCc5cccc(F)c5)c(Cl)c4)c3C2)ncn1 | -0.04 | 0.75 | 0.08 |
| Cn1cncc1-c1ccc2ncnc(Nc3ccc(OCc4ccccc4)cc3)c2c1 | 0.55 | 1.48 | 0.29 |
